Measurements taken from PubChem BioAssay (Tox21).
“And” between values parts separate entries of the source, which are not always exact repeats. Identical values can stand only once. Inconclusive results are not listed. The source made the active and inactive calls. Unless noted, calls come from the whole dose curve; as a rule, active = well fitted curve in the direction sought with a large enough effect in the repeat runs; inconclusive = weak or mixed curves; inactive = no such curve, though single readings can be large; an effect the other way counts as inactive or inconclusive.

Legend:
[1] = qHTS assay to identify small molecule antagonists of the sonic hedgehog signaling (Shh) pathway (AID 1259369; calls by dose curve; note: nearly all actives have a fitted effect of over 45% in size; note: potency is the fitted concentration of half-maximal effect)
In short: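 Gli1 transcriptional reporter (firefly Luc) in NIH/3T3 background, conditioned-medium activated. 24hr exposure, luminescence endpoint.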

[2] = qHTS assay to identify small molecule antagonists of the estrogen receptor beta (ER-beta) signaling pathway - cell viability counter screen (AID 1259382); note: nearly all actives have a fitted effect of over 55% in size; note: potency is the fitted concentration of half-maximal effect
In short: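 HEK293T ER-beta-UAS-bla, 2% charcoal-stripped FBS; compounds + 1nM E2 16 hr 37C; CellTiter-Glo luminescence, 30 min RT.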

[3] = target: Estrogen receptor (Homo sapiens) (UniProt P03372); experiment: qHTS assay to identify small molecule agonists of the estrogen receptor alpha (ER-alpha) signaling pathway in the presence of an antagonist (AID 1259383; calls by dose curve; note: nearly all actives have a fitted effect of over 15% in size; note: potency is the fitted concentration of half-maximal effect; for activation: top concentration of the series differs between compounds)
In short: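 ER-alpha agonism measured under antagonist challenge: 10.0nM ICI-182,780 (final) plus compound, 15 concentrations, 22hr, VM7Luc4E2 ERE-luciferase cells. Read by luminescence.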

[4] = qHTS assay to identify small molecule agonists or antagonists of the thyroid stimulating hormone receptor (TSHR) signaling pathway - wild type cell line counter screen (AID 1259384; calls by dose curve)
In short: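 Wild-type HEK293 cells were plated 18 h at 37 C/5% CO2, pin-dosed with compound plus Ro20-1724 medium, held 30 min at room temperature, then given cAMP-d2 and anti-cAMP-cryptate; fluorescence was read after 1 h. Fifteen concentrations, triplicate.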

[5] = target: Estrogen receptor beta (Homo sapiens) (UniProt Q92731); experiment: qHTS assay to identify small molecule agonists of the estrogen receptor beta (ER-beta) signaling pathway (AID 1259377; active = well fitted activation curve with a large enough effect in the signal ratio in the repeat runs, not every such curve was filed as active; the % refers to the signal ratio; note: potency is the fitted concentration of half-maximal effect)
In short: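 Measured by fluorescence intensity from a B/G FRET beta-lactamase substrate (2 h, room temperature) in ER-beta-UAS-bla HEK293T cells treated with DMSO-dissolved compounds for 16 hr at 37C and 5% CO2.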

[6] = target: Estrogen receptor beta (Homo sapiens) (UniProt Q92731); experiment: qHTS assay to identify small molecule antagonists of the estrogen receptor beta (ER-beta) signaling pathway (AID 1259378; active = well fitted inhibition curve with a large enough effect in the signal ratio in the repeat runs, not every such curve was filed as active; the % refers to the signal ratio; note: potency is the fitted concentration of half-maximal effect)
In short: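 ER-beta-UAS-bla HEK293T (GripTite) cells in 2% charcoal-stripped FBS medium were preincubated 6 hr at 37C, dosed with compound, then stimulated with 1 nM E2 (final) for 16 hr; beta-lactamase reporter read by B/G FRET fluorescence after 2 hr substrate loading.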

[7] = qHTS assay to identify small molecule agonists of the estrogen receptor beta (ER-beta) signaling pathway - cell viability counter screen (AID 1259380); note: nearly all actives have a fitted effect of over 30% in size; note: potency is the fitted concentration of half-maximal effect
In short: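 In this qHTS counter screen, HEK293T cells carrying an ER-beta/UAS beta-lactamase reporter, grown in 2% charcoal-stripped FBS, received compound for 16 hr; ATP-based CellTiter-Glo luminescence was then read after 30 min at room temperature.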

[8] = qHTS assay to identify small molecule agonists of the androgen receptor (AR) signaling pathway in the presence of an antagonist - cell viability counter screen (AID 1259379); note: nearly all actives have a fitted effect of over 25% in size; note: potency is the fitted concentration of half-maximal effect
In short: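 Counter screen for cell viability run in parallel with the AR agonist-mode luciferase assay. MDA-kb2 cells were co-treated with nilutamide (3.0uM final) and compounds, then incubated 16 hr at 37C, and CellTiter-Fluor fluorescence was measured.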

[9] = target: Androgen receptor (Homo sapiens) (UniProt P10275); experiment: qHTS assay to identify small molecule agonists of the androgen receptor (AR) signaling pathway in the presence of an antagonist (AID 1259381; calls by dose curve; note: nearly all actives have a fitted effect of over 15% in size)
In short: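 AR antagonist background: nilutamide 3.0uM final. Cell line: MDA-kb2, MMTV-driven luciferase, responsive to both AR and GR. Exposure 16hr, 37C, no CO2; ONE-Glo luminescence.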

Measured: Potency

Chain of Androgen receptor (Homo sapiens) (P10275 whole entry, looked up): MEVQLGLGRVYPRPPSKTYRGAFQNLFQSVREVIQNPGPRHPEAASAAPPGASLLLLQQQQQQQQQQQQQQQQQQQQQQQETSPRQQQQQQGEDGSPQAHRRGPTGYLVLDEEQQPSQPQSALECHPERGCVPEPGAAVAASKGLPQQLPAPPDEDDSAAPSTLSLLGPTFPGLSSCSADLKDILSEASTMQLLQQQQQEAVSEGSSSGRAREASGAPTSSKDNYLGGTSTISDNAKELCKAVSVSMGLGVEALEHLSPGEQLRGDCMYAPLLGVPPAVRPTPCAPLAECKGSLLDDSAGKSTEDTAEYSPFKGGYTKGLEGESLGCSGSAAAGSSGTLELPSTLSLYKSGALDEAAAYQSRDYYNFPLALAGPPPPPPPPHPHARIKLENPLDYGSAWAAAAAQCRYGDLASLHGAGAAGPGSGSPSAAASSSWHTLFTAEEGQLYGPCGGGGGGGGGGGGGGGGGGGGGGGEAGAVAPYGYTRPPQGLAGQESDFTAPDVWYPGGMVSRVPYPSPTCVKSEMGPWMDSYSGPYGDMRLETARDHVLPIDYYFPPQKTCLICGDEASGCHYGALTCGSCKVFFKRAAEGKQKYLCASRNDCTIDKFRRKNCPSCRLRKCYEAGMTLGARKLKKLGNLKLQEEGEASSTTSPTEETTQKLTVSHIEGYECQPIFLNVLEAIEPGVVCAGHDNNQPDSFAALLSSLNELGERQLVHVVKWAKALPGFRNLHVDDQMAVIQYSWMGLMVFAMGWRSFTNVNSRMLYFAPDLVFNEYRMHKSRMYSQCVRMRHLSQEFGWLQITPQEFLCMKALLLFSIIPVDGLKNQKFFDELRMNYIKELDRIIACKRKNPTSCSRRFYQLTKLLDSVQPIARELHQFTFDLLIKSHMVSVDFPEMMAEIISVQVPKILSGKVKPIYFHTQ
Chain of Estrogen receptor (Homo sapiens) (P03372 whole entry, looked up): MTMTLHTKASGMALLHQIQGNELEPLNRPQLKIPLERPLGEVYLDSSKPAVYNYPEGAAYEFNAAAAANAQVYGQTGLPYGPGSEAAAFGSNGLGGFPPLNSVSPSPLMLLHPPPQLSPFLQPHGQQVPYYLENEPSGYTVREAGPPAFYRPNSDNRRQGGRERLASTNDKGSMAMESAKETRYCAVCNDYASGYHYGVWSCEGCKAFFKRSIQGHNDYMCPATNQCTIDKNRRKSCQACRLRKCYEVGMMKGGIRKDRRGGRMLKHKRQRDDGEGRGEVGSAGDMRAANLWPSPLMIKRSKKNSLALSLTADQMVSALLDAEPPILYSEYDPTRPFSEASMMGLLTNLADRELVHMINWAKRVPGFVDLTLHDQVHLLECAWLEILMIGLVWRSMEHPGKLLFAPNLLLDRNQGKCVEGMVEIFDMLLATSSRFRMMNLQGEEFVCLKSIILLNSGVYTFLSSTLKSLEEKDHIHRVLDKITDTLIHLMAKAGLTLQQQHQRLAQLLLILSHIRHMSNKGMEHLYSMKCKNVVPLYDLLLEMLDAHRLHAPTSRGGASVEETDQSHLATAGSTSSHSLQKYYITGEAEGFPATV
Chain of Estrogen receptor beta (Homo sapiens) (Q92731 whole entry, looked up): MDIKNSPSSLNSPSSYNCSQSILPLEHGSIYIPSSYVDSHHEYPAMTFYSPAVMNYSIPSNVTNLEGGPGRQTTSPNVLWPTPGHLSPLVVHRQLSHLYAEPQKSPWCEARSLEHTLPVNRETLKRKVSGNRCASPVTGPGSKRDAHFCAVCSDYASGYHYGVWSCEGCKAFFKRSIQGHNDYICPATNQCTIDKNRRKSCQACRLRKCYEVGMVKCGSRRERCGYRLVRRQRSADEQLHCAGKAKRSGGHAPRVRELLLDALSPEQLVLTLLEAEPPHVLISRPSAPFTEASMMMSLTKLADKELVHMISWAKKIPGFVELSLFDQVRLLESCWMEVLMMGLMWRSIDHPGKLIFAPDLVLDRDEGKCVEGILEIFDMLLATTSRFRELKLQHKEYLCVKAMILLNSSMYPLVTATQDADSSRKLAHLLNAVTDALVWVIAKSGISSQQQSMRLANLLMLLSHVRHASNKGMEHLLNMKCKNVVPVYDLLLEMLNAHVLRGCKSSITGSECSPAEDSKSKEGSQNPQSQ

C1C[C@@H]2[C@H]3CC[C@H](C3)[C@@H]2C1
inactive: [1] | [2] | [3] | [4]

O=c1cc(-c2ccccc2)oc2ccc3ccccc3c12
active: [7] 24.3 µM | [3] 686 nM
inactive: [5] | [6] | [4]

c1ccc2c(c1)CCc1ccccc1N2
inactive: [1] | [5] | [6] | [7] | [4]

O=C(O)CCCCCCCCCCCBr
inactive: [5] | [6] | [8] | [2] | [3]

Oc1c(I)cc(I)c2cccnc12
inactive: [2] | [3] | [4]
active: [6] 6.68 µM

CCC=CC#N
inactive: [1] | [5] | [6] | [8] | [7] | [2] | [3] | [4]

COc1ccc(OC(=O)N(CC(=O)O)Cc2ccc(OCCc3nc(-c4ccccc4)oc3C)cc2)cc1
inactive: [1] | [8] | [2] | [3] | [4]
active: [6] 23.7 µM | [7] 16.8 µM

NNC(=O)CP(=O)(c1ccccc1)c1ccccc1
inactive: [1] | [5] | [6] | [8] | [2] | [4]

CCOC(=O)OC(C)OC(=O)[C@@H]1N2C(=O)[C@@H](NC(=O)[C@H](N)c3ccccc3)[C@H]2SC1(C)C (stereo not given in full)
inactive: [1] | [5] | [6] | [7] | [4]

CC/C=C1/OC(=O)c2ccccc21
inactive: [5] | [6] | [8] | [7] | [9]

Brc1cc(Br)c(Oc2cc(Br)c(Br)cc2Br)cc1Br
inactive: [6] | [8] | [3] | [4]
active: [7] 29.9 µM

CCC(=O)C1CC(C(C)C)CC=C1C (stereo not given)
inactive: [5] | [6] | [8] | [7] | [9] | [2] | [3]

Cc1cc(C)c(N)cc1C
inactive: [5] | [6] | [8] | [7] | [2] | [4]

CCCCCCCCOc1ccc(C(=O)O)cc1
inactive: [1] | [5] | [8] | [2] | [4]

C[C@@H](O[C@H]1OCCN(Cc2n[nH]c(=O)[nH]2)[C@H]1c1ccc(F)cc1)c1cc(C(F)(F)F)cc(C(F)(F)F)c1
inactive: [5] | [9] | [4]
active: [1] 13.3 µM | [7] 26.6 µM | [2] 29.8 µM

CC1CC(C)C(=O)C1=O (stereo not given)
inactive: [5] | [6] | [8] | [7] | [2] | [4]

Oc1cccc(O)c1O
inactive: [5] | [6] | [8] | [7] | [4]

C[C@]12CC[C@@H]3c4ccc(O)cc4CC[C@H]3[C@@H]1CC[C@@H]2OC(=O)CCC1CCCC1
inactive: [8] | [2] | [4]
active: [1] 13.3 µM | [5] 2.2 nM and 2.7 nM | [7] 61.1 µM and 29.8 µM | [3] 4.9 nM and 4.2 nM

Cc1ccc2c(Br)cc(Br)c(O)c2n1
inactive: [5] | [8] | [2] | [4]
active: [7] 11.9 µM

O=C1c2ccccc2C(=O)C1(O)O
active: [1] 15.4 µM
inactive: [6] | [8] | [4]

C/C=C/C=C/C=O
inactive: [5] | [6] | [8] | [7] | [9] | [2] | [3]

O=C(O)C[C@H](NC(=O)OCc1ccccc1)C(=O)O
inactive: [1] | [5] | [6] | [8] | [7] | [2] | [3] | [4]

CC(CCC(=O)O)C(=O)O (stereo not given)
inactive: [5] | [6] | [8] | [7] | [2] | [4]

COc1ccccc1N1CCN(CC(O)COc2cccc3ccccc23)CC1 (stereo not given)
inactive: [5] | [8] | [4]
active: [6] 23.7 µM | [7] 5.96 µM | [2] 5.96 µM

CCOC(=O)c1ccc(OCCN2C[C@H](O)[C@@H](O)[C@H](O)[C@H]2CO)cc1
inactive: [1] | [8] | [7] | [2] | [3] | [4]

Nc1nnc(-c2ccc([N+](=O)[O-])o2)o1
active: [8] 54.5 µM
inactive: [1] | [5] | [3] | [4]

CCCCCCCC/C=C\CCCCCCCCCCCC(=O)O
inactive: [8] | [7] | [9] | [2]

CCCCCC[C@@H](O)C/C=C\CCCCCCCC(=O)OCC(O)CO (stereo not given in full)
inactive: [9] | [3]

CN1CCCN=C1COC(=O)C(O)(c1ccccc1)C1CCCCC1 (stereo not given)
inactive: [5] | [6] | [7] | [2] | [3] | [4]

CCCCCCCCCCC(=O)O
inactive: [5] | [8] | [2] | [3] | [4]

CN1C(=O)OC(C)(C)C1=O
inactive: [1] | [5] | [6] | [8] | [7] | [2] | [3]

O=c1cc(-c2ccccc2)oc2cc(O)cc(O)c12
inactive: [9] | [2] | [4]

COc1cc(C(=O)NCCCCCC(=O)O)cc(OC)c1OC
inactive: [5] | [6] | [8] | [7] | [2] | [4]

CCOc1ccccc1O[C@H](c1ccccc1)[C@H]1CNCCO1
inactive: [1] | [8] | [7] | [2] | [3] | [4]

CN(C)CCC=C1c2ccccc2C=Cc2ccccc21
inactive: [4]
active: [7] 26.6 µM | [2] 29.8 µM
